# Laboratory results from the supplement of paper PMC11417369.
# The full ranking holds about 25,000 sequences; the median of “ln(normalized median fluorescence intensity)” is about 9.3, and the highest 2% start at about 10. This is one part of a sample in which the highest values are shown more often than they occur.
# Tested on: PF3D7_0420300 AP2 domain 1 (GST-tagged)
# Assay: gcPBM binding intensity (ln(normalized median fluorescence intensity)); higher = stronger DNA binding
# Summary of the method: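 Alexa488 anti-GST antibody, scanned at 488 nm, detected GST-tagged P. falciparum DNA-binding domains that had been expressed in E. coli and incubated for 1 h on an Agilent 4 × 180k array. The array carried primer-extended double-stranded 36-bp intergenic genomic probes and negative controls. Binding intensity is the highest Masliner-normalised natural-log median intensity across replicate spots of either orientation of each probe.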
row,Sequence,gcPBM binding intensity (ln)
1,ACGTTTTATAATTAATGTACAAATATTAAAATTGCA [XGTACX_site7869],9.07
2,AAAAAACACAGACACACACACATATACATACATACA [CACACA_site2666],10.2
3,AAAAAATTAAAAATCACACATAAATATATATAAAAA [CACACA_site4192],9.48
4,TTGTATATACTATACACACACATACATACATACATA [CACACA_site814],9.85
5,CACACGCACGGACACACACACAAAAAAAAAAAGAAA [CACACA_site6378],9.7
6,AAAAATATAAACTGCACACACACAAAAAAAGAAAAA [CACACA_site648],10.1
7,CTTAAAGGGAAAAATACACACATATAAATATTATGT [CACACA_site2225],9.47
8,TGGTAATACCCATACACACACACATACCCATATATA [CACACA_site5509],10.1
9,AAACTTGACGGACACACACACACATATATAAAAAAA [CACACA_site4577],10
10,TTTAACATAAATTAAACACACAATAAAATACATTAA [CACACA_site6699],9.54
11,GTACTTGTATTATGCACACATATAATTAAACATATA [CACACA_site3312],9.41
12,TAAAAAAAAAAAAATACACACACACCGATATATATA [CACACA_site8498],10.2
13,TATAAAAAATATAATTGTACATAAAGGTTAAAATGT [XGTACX_site6138],9.47
14,TATATATATATATATACACACACACTAATAAAAAAA [CACACA_site8426],10
15,TATATAAATTAACCAGTGCATTATTTGGAAATTATT,9.31
16,AATATTAAAATATAAACACACAAAATTCAATTATAT [CACACA_site5971],9.61
17,ATAAAAAAATCAGACACACACACGTAAACACATACA [CACACA_site5529],10.1
18,AAAAAACACGCGCACACACACACACGCGCCCACATA [CACACA_site7106],10.3
19,ATTTATATTTGTATTTGTACTTATATTTATATTTAT [XGTACX_site1540],9.64
20,TAGATATATAGACACACACACATTAATACCTATATT [CACACA_site7605],10.1
21,TTTTCAGAAAAGAGAAACTTTATTTTTCACAACCGA [TGCATGCA_negctrl_site389],8.85
22,TATTTTTCCATATGCACACACACCGTATATATAATA [CACACA_site1127],10
23,AATATGTGAATATAATCACACACAATACGGAAACAC [CACACA_site8875],10.1
24,TAGAATAATCTATAAACACACAAACCCAACAAAAGA [CACACA_site6132],9.86

row,Sequence,gcPBM binding intensity (ln)
1,AATACACCCAGACACACACACAAAAAAAAAAAAAAA [CACACA_site513],9.51
2,AAAGAATAATTAAATACACACATATTGCAGTAAAAA [CACACA_site7201],9.69
3,GTACATATAAATATTACACACATTTTCATTTTTAAC [CACACA_site1986],9.56
4,CTTATATATACATATACACACACACCCATATATATA [CACACA_site8705],10.1
5,TAATATGAAATGTGTACACACGCACCCACAAAAAAA [CACACA_site8949],9.74
6,TCATTTCACGGACACACACACACAATATATTTCCTT [CACACA_site6023],10.2
7,CGCGCCCAGAAACACACACACACACCGATATATATA [CACACA_site5250],10.3
8,AAAAACAACACAGATAAATTAACACACACACACATA [XGTACX_negctrl_site588],10.2
9,AAAATTAAAAATAACACACACATATTTATATTTATA [CACACA_site7329],9.75
10,CACAGACACGGACACACACACACACCCACATATATA [CACACA_site4355],10.3
11,GATGTATTCATACATGCACACGTACATATTTAAATA [CACACA_site9299],9.34
12,TAGATACATAAACACACACACACATACATATATACA [CACACA_site9139],10.3
13,ATTACATAACAATATACACACTATTGATTAAAGAGA [CACACA_site5602],9.56
14,GTGTCAAATTTTATAACACACAAAAGGTTATATAAG [CACACA_site7839],9.28
15,ATGTACCTATTTCATACACACACACCCACAAACAAA [CACACA_site8232],10
16,TTTCTTATTTTTTTCACACACTAAACATTTCAAATG [CACACA_site5259],9.35
17,TTAGATATAAAAGCATGTACTTGTATAAAATATATA [XGTACX_site8272],9.16
18,ACATATTATAGGAATACACACAAAAACTTATCGGTA [CACACA_site7587],9.87
19,ATATAAATTCAAATTACACACATTTATTTTTTTTAC [CACACA_site53],9.44
20,CTAAAATACGGACACACACACACATATATATATATA [CACACA_site6138],10.2
21,TAATAAAAATAAAATTGTACTAATAACATTTCATTA [XGTACX_site3703],8.94
22,TAATTTCTTTAGGGGGTGCTTTTATAGTTTTTATTA,10.1
23,AAAAAGTGATTAAAATGTACAAAATGCATAAAAGAA [XGTACX_site6625],9.6
